# Results as given in PubChem BioAssay.
# Unmarked numbers belong to inactive results. No rule for the calls is given here.
# Target: Pantothenate synthetase (Mycobacterium tuberculosis (strain ATCC 25618 / H37Rv)) (UniProt P9WIL5)
# Experiment: Recombinant Mtb pantothenate synthetase (PanC) inhibitors, coupled enzyme, confirmatory (AID 375);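 also: 0% = full reaction with vehicle and 100% = no enzyme background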
# Conditions: coupled enzyme assay; at 10 µM, active compounds read high
# Pantothenate synthetase (Mycobacterium tuberculosis (strain ATCC 25618 / H37Rv)), sequence (P9WIL5 whole entry, looked up): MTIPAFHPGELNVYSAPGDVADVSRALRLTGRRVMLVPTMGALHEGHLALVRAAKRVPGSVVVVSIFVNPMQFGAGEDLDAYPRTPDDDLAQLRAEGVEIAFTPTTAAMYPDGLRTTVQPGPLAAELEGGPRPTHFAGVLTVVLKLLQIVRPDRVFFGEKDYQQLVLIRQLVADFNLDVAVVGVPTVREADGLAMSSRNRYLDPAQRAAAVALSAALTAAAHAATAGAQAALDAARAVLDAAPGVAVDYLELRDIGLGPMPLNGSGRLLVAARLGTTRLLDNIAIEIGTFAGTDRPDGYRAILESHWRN
row,Compound,inhibition [%]
1,CC(=O)Nc1ccc2nc(-c3cccnc3)[nH]c2c1,0
2,COc1ccccc1S(=O)(=O)Cc1ccc(C(=O)NCCN2CCCCCC2)o1,0
3,CCC(NC(C)C)C(O)c1ccc(O)c(O)c1 (centres undefined),0
4,CCCCN(C)C(=O)c1cn(C)c2ccc(S(=O)(=O)N(C)C)cc2c1=O,0
5,COc1ccccc1C(=O)Nc1c2c(nn1-c1cccc(C)c1C)CS(=O)(=O)C2,7
6,O=C(Nc1ccccc1N1CCN(c2ccc(F)cc2)CC1)c1ccccc1,0
7,Cc1cc2ncc(-c3ccc(Cl)cc3)c(N)n2n1,0
8,CCN(CC)CCCN1C(=O)C(=O)/C(=C(/O)c2ccc(C)cc2)C1c1ccccn1 (centres undefined),3
9,CCC(C)(C)n1nnnc1C(c1cc2cc(OC)ccc2[nH]c1=O)N1CCc2ccccc21 (centres undefined),0
10,O=C(CSc1nc(-c2ccco2)cc(C(F)(F)F)n1)N1CCCc2ccccc21,5
11,CCCCS(=O)(=O)NC1=NCN(CCOC(=O)c2ccccc2)CN1,0
12,Cn1c(=O)cc(SCC(=O)NCc2cccnc2)c2ccccc21,4
13,C=CCNC(=O)c1ccc(Cl)cc1Cl,0
14,O=C(CSc1nc2ccccc2o1)N1CCN(c2ccc(Cl)cc2)CC1,0
15,CCOCCCNc1ncnc2c1[nH]c1ccccc12,0
16,COc1cccc(-c2cc(C(F)(F)F)n3ncc(C(=O)O)c3n2)c1,0
17,COc1ccc(C(C(C(=O)c2cccs2)N2CCOCC2)N2CCOCC2)cc1OC (centres undefined),0
18,Cc1ccc2nc(-c3ccccn3)cc(C(=O)N3CCN(c4ncccn4)CC3)c2c1,3
19,O=C(COc1ccccc1Cl)N1CCCC1,2
20,C1CCc2nnc(-c3nnc4n3CCCCC4)n2CC1,10

row,Compound,inhibition [%]
1,Cc1ccc(-c2cc(C(=O)N3CCCC3)no2)cc1,0
2,CCOC(=O)C1CCN(S(=O)(=O)c2cccc(-c3csc(C)n3)c2)CC1,0
3,COC(=O)c1cccc(NC(=O)NC2CCCN2S(=O)(=O)c2ccc(Cl)cc2)c1 (centres undefined),16
4,COc1ccc(CNC(=O)c2nnn(Cc3ccc(OC)cc3)c2N)cc1,0
5,CC(=O)Nc1ccc(S(=O)(=O)CCC#N)cc1,5
6,O=C(NC1CCCCC1NC(=O)c1ccco1)c1ccco1 (centres undefined),0
7,N#CC1=C(N)OC2=C(CCC/C2=C/c2ccoc2)C1c1ccoc1 (centres undefined),2
8,O=C(O)C1C2CCC(O2)C1C(=O)Nc1cccc(F)c1 (centres undefined),1
9,CCOC(=O)N1CCN(S(=O)(=O)c2ccc(OCC)c(C)c2)CC1,0
10,COc1cccc(-c2cc(C(=O)NCc3ccc(Cl)cc3)no2)c1,0
11,CCn1c(=S)sc2nc(C)sc21,1
12,O=C(/C=N/O)Nc1cccnc1,0
13,CC(C)[C@H](NC(=O)[C@@H]1CSCN1C(=O)OC(C)(C)C)C(=O)NCC1CCC(C(=O)O)CC1 (some centres undefined),7
14,COc1ccc(OC)c(C2=NOC(C(=O)NCCN3CCOCC3)C2)c1 (centres undefined),0
15,C=CCOC(=O)C1=C(C)OC(N)=C(C#N)C1c1ccc2c(c1)OCO2 (centres undefined),9
16,Cc1ccccc1-c1nc(CN2CCC(C(=O)NCCCN3CCOCC3)CC2)c(C)o1,5
17,Cc1cccc(-c2cc3nc4c(c(N5CCOCC5)n3n2)CCCC4)c1,0
18,CC(C)COc1ccc(C2NC(=O)NC2=O)cc1 (centres undefined),0
19,O=C(COC(=O)C1=COCCO1)Nc1ccccc1Oc1ccccc1,1
